{"source": "the supplement of paper PMC4206461"}
{"test_system": "Pseudomonas aeruginosa PA14 dppBCDF deletion mutant", "assay": "respiration area under curve with compound as sole nitrogen source, 24 h (OmniLog AUC (arbitrary units)); higher = more respiration / better utilisation as nitrogen source, active = 2000 or more; extreme values may be limits of the assay", "method": "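Biolog Phenotype MicroArray plates PM6-PM8: each di/tripeptide is the sole nitrogen source. Tetrazolium reduction was read in the OmniLog every 15 min for 24 h at 37°C and summarised as area under the respiration curve (arbitrary units). Values below 2000 count as no respiration. Strain is the dipeptide ABC transporter deletion mutant.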"}
{"compound": "CSCCC(N)C(=O)NC(CCSC)C(=O)O", "note": "(stereo not given) (plate: PM7)", "respiration area under curve": "0 (inactive)"}
{"compound": "N[C@@H](CC(=O)O)C(=O)NCC(=O)O", "note": "(plate: PM8)", "respiration area under curve": "0 (inactive)"}
{"compound": "NC(N)=NCCC[C@H](N)C(=O)N[C@@H](Cc1ccccc1)C(=O)O", "note": "(plate: PM6)", "respiration area under curve": "8100 (active)"}
{"compound": "CC(C)C[C@H](N)C(=O)N1CCC[C@H]1C(=O)O", "note": "(plate: PM8)", "respiration area under curve": "0 (inactive)"}
{"compound": "NCC(=O)N[C@@H](CCCN=C(N)N)C(=O)O", "note": "(plate: PM6)", "respiration area under curve": "7970 (active)"}
{"compound": "CC[C@H](C)[C@H](N)C(=O)N[C@@H](CCCN=C(N)N)C(=O)O", "note": "(plate: PM6)", "respiration area under curve": "8420 (active)"}
{"compound": "O=C(O)[C@H](CO)NC(=O)[C@@H]1CCCN1", "note": "(plate: PM8)", "respiration area under curve": "1290 (inactive)"}
{"compound": "CC(NC(=O)C(N)CC(=O)O)C(=O)O", "note": "(stereo not given) (plate: PM8)", "respiration area under curve": "12.2 (inactive)"}
{"compound": "C[C@H](N)C(=O)N[C@@H](CC(N)=O)C(=O)O", "note": "(plate: PM6)", "respiration area under curve": "6980 (active)"}
{"compound": "C[C@H](NC(=O)[C@@H](N)CCCN=C(N)N)C(=O)O", "note": "(plate: PM6)", "respiration area under curve": "8890 (active)"}
{"compound": "NC(=O)C[C@H](NC(=O)[C@@H]1CCCN1)C(=O)O", "note": "(plate: PM8)", "respiration area under curve": "5910 (active)"}
{"compound": "CC[C@H](C)[C@H](N)C(=O)N[C@@H](Cc1ccccc1)C(=O)O", "note": "(plate: PM6)", "respiration area under curve": "52.2 (inactive)"}
{"compound": "NC(N)=NCCC[C@H](NC(=O)[C@@H]1CCCN1)C(=O)O", "note": "(plate: PM8)", "respiration area under curve": "7840 (active)"}
{"compound": "CC(C)C(NC(=O)C1CCCN1)C(=O)O", "note": "(stereo not given) (plate: PM8)", "respiration area under curve": "134 (inactive)"}
{"compound": "CCC(C)C(N)C(=O)NC(CC(N)=O)C(=O)O", "note": "(stereo not given) (plate: PM8)", "respiration area under curve": "488 (inactive)"}
{"compound": "N[C@@H](Cc1c[nH]c2ccccc12)C(=O)NCC(=O)O", "note": "(plate: PM7)", "respiration area under curve": "6.75 (inactive)"}
{"compound": "CSCC[C@H](NC(=O)[C@@H](N)Cc1ccccc1)C(=O)O", "note": "(plate: PM8)", "respiration area under curve": "269 (inactive)"}
{"compound": "CC(C)[C@H](N)C(=O)N[C@@H](C)C(=O)O", "note": "(plate: PM8)", "respiration area under curve": "207 (inactive)"}
{"compound": "CSCC[C@H](NC(=O)[C@@H](N)CO)C(=O)O", "note": "(plate: PM7)", "respiration area under curve": "88.8 (inactive)"}
{"compound": "C[C@H](N)C(=O)N[C@@H](Cc1ccc(O)cc1)C(=O)O", "note": "(plate: PM6)", "respiration area under curve": "4510 (active)"}
{"compound": "CC(C)[C@H](N)C(=O)N[C@@H](Cc1ccccc1)C(=O)O", "note": "(plate: PM8)", "respiration area under curve": "3500 (active)"}
{"compound": "NC(N)=NCCC[C@H](NC(=O)[C@@H](N)Cc1c[nH]c2ccccc12)C(=O)O", "note": "(plate: PM7)", "respiration area under curve": "11800 (active)"}
{"compound": "C[C@H](N)C(=O)N[C@H](C(=O)O)[C@@H](C)O", "note": "(plate: PM6)", "respiration area under curve": "1650 (inactive)"}
{"compound": "CC[C@H](C)[C@H](N)C(=O)N1CCC[C@H]1C(=O)O", "note": "(plate: PM6)", "respiration area under curve": "0 (inactive)"}
{"compound": "C[C@@H](O)[C@H](N)C(=O)N[C@@H](CCC(N)=O)C(=O)O", "note": "(plate: PM8)", "respiration area under curve": "454 (inactive)"}
{"compound": "CSCC[C@H](NC(=O)CN)C(=O)O", "note": "(plate: PM6)", "respiration area under curve": "0 (inactive)"}
{"compound": "C[C@H](NC(=O)[C@@H](N)CCC(=O)O)C(=O)O", "note": "(plate: PM8)", "respiration area under curve": "51.5 (inactive)"}
{"compound": "CC(C)C[C@H](N)C(=O)N[C@@H](CO)C(=O)O", "note": "(plate: PM7)", "respiration area under curve": "11800 (active)"}
{"compound": "C[C@@H](O)[C@H](N)C(=O)N[C@@H](CCC(=O)O)C(=O)O", "note": "(plate: PM7)", "respiration area under curve": "34.2 (inactive)"}
{"compound": "NCC(=O)N[C@@H](Cc1c[nH]c2ccccc12)C(=O)O", "note": "(plate: PM6)", "respiration area under curve": "0 (inactive)"}
{"compound": "CSCC[C@H](N)C(=O)N[C@@H](Cc1ccc(O)cc1)C(=O)O", "note": "(plate: PM8)", "respiration area under curve": "55.2 (inactive)"}
{"compound": "C[C@H](N)C(=O)NCC(=O)O", "note": "(plate: PM6)", "respiration area under curve": "3630 (active)"}
{"compound": "CC[C@H](C)[C@H](NC(=O)[C@@H](N)Cc1ccc(O)cc1)C(=O)O", "note": "(plate: PM8)", "respiration area under curve": "5950 (active)"}
{"compound": "CSCCC(N)C(=O)NC(CCCN=C(N)N)C(=O)O", "note": "(stereo not given) (plate: PM7)", "respiration area under curve": "13000 (active)"}
{"compound": "CC(C)[C@H](NC(=O)[C@@H](N)Cc1ccc(O)cc1)C(=O)O", "note": "(plate: PM8)", "respiration area under curve": "5040 (active)"}
{"compound": "NC(=O)CC[C@H](NC(=O)[C@@H](N)CCCN=C(N)N)C(=O)O", "note": "(plate: PM6)", "respiration area under curve": "9270 (active)"}
{"compound": "CC(C)C[C@H](NC(=O)[C@@H]1CCCN1)C(=O)O", "note": "(plate: PM7)", "respiration area under curve": "626 (inactive)"}
{"compound": "NCC(=O)N[C@@H](Cc1ccccc1)C(=O)O", "note": "(plate: PM6)", "respiration area under curve": "350 (inactive)"}
{"compound": "NCC(=O)N[C@H](CC(=O)O)C(=O)O", "note": "(plate: PM8)", "respiration area under curve": "0 (inactive)"}
{"compound": "CC(C)C[C@@H](N)C(=O)N[C@H](CC(C)C)C(=O)O", "note": "(plate: PM8)", "respiration area under curve": "0 (inactive)"}
